D2 ag-1 = agonists of human D2 dopamine receptor (beta-arrestin); activation, % (concentration not given with the values); DiscoveRx PathHunter D2 beta-arrestin, luminescence, 90 min; 100% = 57 uM dopamine signal; hit rate 0.084% among 360,000; AID 624465; in the data active = activation above about 40%
Target sequence (P14416 whole entry, looked up): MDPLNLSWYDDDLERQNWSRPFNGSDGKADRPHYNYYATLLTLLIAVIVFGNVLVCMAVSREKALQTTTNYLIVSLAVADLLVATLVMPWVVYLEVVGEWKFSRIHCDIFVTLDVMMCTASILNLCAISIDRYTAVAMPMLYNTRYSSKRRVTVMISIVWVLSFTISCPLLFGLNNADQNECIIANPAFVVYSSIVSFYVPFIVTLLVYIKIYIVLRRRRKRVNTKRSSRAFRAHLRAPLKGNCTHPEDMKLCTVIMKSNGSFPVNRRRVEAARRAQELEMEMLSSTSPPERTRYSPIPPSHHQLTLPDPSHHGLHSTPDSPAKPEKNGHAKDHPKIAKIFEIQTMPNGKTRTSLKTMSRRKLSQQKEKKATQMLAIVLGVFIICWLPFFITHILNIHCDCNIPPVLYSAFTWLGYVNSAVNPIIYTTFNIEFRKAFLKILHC
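DiscoveRx PathHunter D2 beta-arrestin cells (2,100/well) attached overnight, then compound-stimulated 90 min at 37 C in HBSS/10 mM HEPES/0.1% Tween-20 buffer; beta-galactosidase complementation read by luminescence after 1 h at ambient temperature. Dopamine 57 uM final (EC100) as control.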
D2 ag-2 = D2 dopamine receptor (human) agonism; P14416; HEK293 T-REx D2 cells, calcium flux agonist mode; activation, % at 2 µM; hit rate 0.53% among 340,000; AID 485358;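 active = activation over 3 SD above normal in the single-dose calcium agonist read, cut at about 30% in these data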; also: 0% is about no effect
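HEK293 Trex D2 cells, tetracycline-induced, o/n 30 C 5% CO2; no-wash Ca dye, RT 30–90 min; 10-cycle baseline, 23 nl cpd added, kinetic Ca read 180 s; agonist hits = positive Ca response.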
D2 PAM-1 = positively modulates the human D2 dopamine receptor allosterically; P14416; HEK293 T-REx D2, calcium flux, EC20 dopamine potentiation; potentiation, % at 10 µM; hit rate 0.34% among 340,000; AID 485347;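 active = potentiation over 3 SD above the plate norm, cut at about 30% in these data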; also: 0% is about no effect
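Tetracycline-induced Hek293 Trex D2 cells, force-coupled to calcium, loaded with no-wash calcium dye. Compound added with 180 s kinetic read for agonism, then EC20 dopamine and a further 180 s read for potentiation.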
D2 antag = antagonizes the human D2 dopamine receptor; HEK293 TREx D2 cells, calcium flux, dopamine EC80; inhibition, % at 10 µM; P14416; AID 485344; hit rate 2% among 340,000; in the data active = inhibition above about 30%; inactive = below that, where a call was filed; also: 0% is about no effect
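Tetracycline-induced HEK293 TREx cells expressing D2 receptor forced-coupled to calcium signalling, loaded with no-wash calcium dye. Compounds added and calcium flux read 180 s, then dopamine added at EC80 and read a further 180 s.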
D2 PAM-2 = positive allosteric modulators of human D2 dopamine receptor; P14416; DiscoveRx D2 beta-arrestin cells, luminescence, 90 min; 100% = 57 uM dopamine signal; potentiation, % (concentration not given with the values); hit rate 0.23% among 360,000; AID 624464; in the data active = potentiation above about 50%
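PathHunter beta-arrestin assay in DiscoveRx D2 cells. Compounds were added with an EC20 of dopamine (50 nM final) for 90 min at 37 deg C. Luminescence was read 1 h after detection reagent, with 57 uM dopamine as the EC100 control.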
Starred values were filed as active, the others as inactive; ? = inconclusive; · = not tested or not shown; ! = repeats disagree. Hits are enriched below; roughly 2.4% of the tested compounds scored in any of these assays.

SMILES | D2 ag-1 | D2 ag-2 | D2 PAM-1 | D2 antag | D2 PAM-2
O=C(CNC(=O)c1ccc([N+](=O)[O-])cc1)N/N=C\c1ccc(OC(=O)c2ccccc2)cc1 | 2 | -1 | -4 | 59* | 27
COc1ccc(NC(=O)Cn2c(=O)n(CCc3ccccc3)c(=O)c3sc4ccccc4c32)cc1 | · | -1 | -11 | · | ·
CCOC(=O)c1[nH]c2ccccc2c1NC(=S)Nc1ccccc1 | ? | 1 | 16 | 5 | 13
O=C(C1CCC(C(=O)N2CCc3ccccc32)CC1)N1CCc2ccccc21 (stereo not given) | -1 | 7 | -30 | -3 | -3
Cc1ccccc1C(=O)NC(CC(C)C)C(=O)NN1C(=O)c2ccccc2C1=O (stereo not given) | -3 | 0 | -3 | 30* | 3
O=C(CCn1c(=O)sc2ccccc21)NCc1cccs1 | -1 | -1 | -6 | 32* | -14
COc1cccc(-n2c(SCC(N)=O)nc3ccccc3c2=O)c1 | -1 | 5 | 11 | 28 | 4
Brc1ccccc1-c1nnc(COc2cccc3cccnc23)o1 | 7 | 1 | 0 | 38* | 20
COc1ccc(-c2cn3c(n2)sc2cc(C(=O)NC(C)C45CC6CC(CC(C6)C4)C5)ccc23)cc1 (stereo not given) | · | 1 | 8 | · | ·
Cc1nc(=O)c(-c2ccccc2)c(C)n1-c1cccc(C(=O)O)c1 | -2 | 0 | -8 | 31* | 6
O=C(NNC(=O)c1sccc1-n1cccc1)c1ccc(Cl)cc1 | -2 | 0 | 4 | 36* | 9
CC(=O)CCc1ccc(OCCCCN2CCC(Cc3ccccc3)CC2)cc1 | -1 | 0 | -26 | 54* | -7
Cc1ccc(C(=O)N/N=C/c2cccnc2)cc1Cl | -1 | · | · | · | -35
COc1ccc(-c2noc(CN(C(=O)c3ccc(C)cc3C)C(C)C)n2)cc1 | · | 0 | 3 | · | ·
O=C(NC1=NCCS1)c1cc(-c2cccnc2)nc2ccccc12 | -2 | 1 | -2 | 33* | 0
Cc1cc(C(=O)COC(=O)c2ccc[nH]c2=O)c(C)n1C | -1 | 1 | 2 | -15 | 19
N#CC1=C(SCC(=O)NC23CC4CC(CC(C4)C2)C3)NC(=O)C(C#N)C12CCCCC2 (stereo not given) | 2 | 1 | 94* | -39 | 8
COc1ccc(Cl)cc1NC(=O)CN(C)C(=O)c1cc2c(F)cccc2s1 | 6 | 1 | -12 | 31* | -8
COCCc1ccc(OCC(O)CNC(C)C)cc1 (stereo not given) | -2 | 1 | -4 | 34*! | 0
O=[N+]([O-])c1ccc2ncnc(N3CCN(Cc4ccc5c(c4)OCO5)CC3)c2c1 | ? | 77* | -19 | 101* | -27
Cc1ccc(/C=C/C(=O)Nc2nccs2)o1 | 8 | 0 | 1 | 11 | 53*
CC(=O)Nc1ccccc1/C=C/c1ccc2c(C)ccc(O)c2n1 | 3 | 2 | 9 | 33* | -9
CCOC(=O)c1c(C)[nH]c(C)c1C(=O)COC(=O)c1ccc(S(=O)(=O)C(F)F)cc1 | 0 | 0 | 14 | 39* | 8
COc1cccc(OC(=O)N2CCOCC2)c1 | -18 | 0 | -10 | 2 | -10
Cc1c[nH]c2cccc(OCC(CNC(C)(C)C)OC(=O)c3ccccc3)c12 (stereo not given) | -4 | 0 | -19 | 70* | -18
SMILES | D2 ag-1 | D2 ag-2 | D2 PAM-1 | D2 antag | D2 PAM-2
COc1ccc(-c2noc(CNC(=O)c3ccco3)n2)cc1 | · | 1 | 6 | · | ·
Cc1cc(NNC(=O)c2ccccc2)nc(NNC(=O)c2ccccc2)n1 | 9 | 0 | -23 | 34* | 2
O=C(c1cncc(Br)c1)N1CCN(S(=O)(=O)c2ccccc2)CC1 | 6 | 1 | 4 | 12 | -3
Cc1ccc2c(c1)-c1[nH]c(=S)ncc1CS2 | -3 | -1 | 9 | 6 | 60*
COCCN1C(=O)c2ccc(C(=O)O)cc2C1=O | -2 | 0 | 39* | -4 | -5
Brc1ccc(C2Nc3cccc4cccc(c34)N2)o1 | 8 | 0 | 4 | -8 | 61*
CC(C)[C@H](NC(=O)N1CCn2c1nc1ccccc12)C(=O)N[C@H](C(=O)O)c1ccccc1 | -4 | -6 | 9 | 58* | -25
COc1cc(Cl)ccc1OC1(C)CCN(Cc2cccc(OC)c2OC)C1 (stereo not given) | 2 | · | · | · | -9
Cc1cccc(C(=O)Oc2c(Sc3ccccc3)c(C)nn2C(C)(C)C)c1 | · | -1 | · | · | ·
CC(=O)c1ccc(OCC(O)CN(C)CCOc2ccc(Br)cc2)cc1 (stereo not given) | 2 | 3 | -26 | 44* | -9
O=C1COc2ccc(C(=O)COC(=O)c3ccccc3[N+](=O)[O-])cc2N1 | 2 | · | 0 | · | -12
O=C(NCc1cccc(Cl)c1)c1cnc(N2CCCCC2)c2ccccc12 | · | 0 | 10 | · | ·
O=C(c1ccc(Br)o1)N1CCC(Cc2ccccc2)CC1 | -4 | -1 | 8 | 49* | -14
CCOc1nc(C)ccc1-c1noc(-c2ccccn2)n1 | -1 | 2 | 12 | -8 | -20
COc1ccc2c(CNC3CCCCCC3)c(C(=O)O)n(Cc3ccccc3F)c2c1 | · | 0 | -8 | · | ·
Cc1cccc(OCC(=O)O/N=C(\N)Cc2ccc(Cl)cc2)c1 | 2 | 1 | 33* | -2 | -10
OC1(c2ccc(F)cc2)CCN(Cc2cccnc2)CC1 | -6 | 1 | -30 | 34* | -15
O=C(O)CC(c1ccc(Br)cc1)N1Cc2ccccc2C1=O (stereo not given) | -2 | 0 | 1 | 42* | 1
CC(C)CC(=O)Nc1cccc(-c2csc(-c3ccccc3)n2)c1 | -1 | 1 | -29 | -12 | 0
Cc1cc(NCc2ccccc2Cl)n2cnnc2n1 | · | 1 | 2 | · | ·
CN(CC/C=C1/c2ccccc2CSc2ccccc21)CCCO | -2 | 2 | -19 | 13 | -40
CCCCN(C(=O)c1ccc(C#N)cc1)c1c(N)n(CCC)c(=O)[nH]c1=O | -3 | -2 | -3 | 42* | -5
COc1ccc(-c2cc(=O)oc3c4c(ccc23)OCN(Cc2cccc(OC)c2)C4)cc1 | · | 0 | -22 | · | ·
COc1ccc(CCC(C)NCc2ccccc2OC)cc1 (stereo not given) | -6 | 1 | -7 | -16 | -2
N#CC1=C(N)Nc2ncnn2C1c1ccccc1 (stereo not given) | · | 0 | 3 | 1 | ·
SMILES | D2 ag-1 | D2 ag-2 | D2 PAM-1 | D2 antag | D2 PAM-2
CNCc1c(OCc2ccc(F)cc2)ccc2ccccc12 | -2 | 0 | -15 | 74* | -7
O=C(Cn1c(=O)n(Cc2ccc(F)cc2)c(=O)c2sc3ccccc3c21)Nc1ccc(F)cc1F | · | 0 | -6 | · | ·
O=C(Nc1ccc(Cl)cc1Cl)c1cc(S(=O)(=O)N2CCc3ccccc32)ccc1F | · | 0 | 14 | · | ·
COc1cccc(C(=O)NNC(=O)CCN2CCN(c3ccccc3)CC2)c1 | 11 | · | · | · | -12
Cc1ccccc1NC(=O)Cc1nc(COC(=O)CNS(=O)(=O)c2cccc(Br)c2)cs1 | -1 | 0 | -8 | 35* | -5
Cc1ccc(C)c(N2CCN(CCCNC(=O)CCC(=O)N3CCOc4ccc(Cl)cc43)CC2)c1 | · | 4 | -23 | 56* | ·

Source: PubChem
